Each structure is given as a SMILES string. The source made the active and inactive calls. How the calls were made is not given here.

One may read the inhibition as the change of the read-out against control, counted positive when it falls.

The target in this experiment is Pantothenate synthetase (Mycobacterium tuberculosis (strain ATCC 25618 / H37Rv)) (UniProt P9WIL5). Briefly: Coupled enzyme confirmation of inhibitors against recombinant Mtb PanC (AID 375).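 Further: 0% = full reaction with vehicle and 100% = no enzyme background.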 The settings on record: coupled enzyme assay; at 10 µM, active compounds read high.
Pantothenate synthetase (Mycobacterium tuberculosis (strain ATCC 25618 / H37Rv)), sequence (P9WIL5 whole entry, looked up): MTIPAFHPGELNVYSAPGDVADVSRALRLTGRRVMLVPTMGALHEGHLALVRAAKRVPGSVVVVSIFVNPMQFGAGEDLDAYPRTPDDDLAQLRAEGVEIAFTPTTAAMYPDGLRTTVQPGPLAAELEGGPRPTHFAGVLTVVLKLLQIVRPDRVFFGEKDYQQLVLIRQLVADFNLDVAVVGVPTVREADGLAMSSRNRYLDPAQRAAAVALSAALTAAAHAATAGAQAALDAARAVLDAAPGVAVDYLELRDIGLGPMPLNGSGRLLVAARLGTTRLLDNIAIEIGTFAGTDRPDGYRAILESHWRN
As for `COc1ccc(OCCCC(=O)Nc2nncs2)cc1`, the inhibition is 0% (inactive).
On to `COCCn1nnnc1C(c1cccs1)N1CCN(c2cc(C)ccc2C)CC1` (configuration not stated), for which the inhibition was 0% (inactive).
On to `Cc1ccc(-c2nnn(CC(=O)N(Cc3cccs3)C(C(=O)NC(C)(C)C)c3ccc(C)o3)n2)o1` (configuration not stated), for which the inhibition is 0% (inactive).
As for `Cc1ccc(-c2noc(CN3C(C)CCCC3C)n2)cc1` (configuration not stated), the inhibition is 0% (inactive).
The result for `CCOC(=O)c1ccc(Oc2cc(C)nc(SC)n2)cc1` reads 0% (inactive); that for `COCCOC(=O)c1c(C)nc(SCC(=O)Nc2ccc(OC)cc2)c(C#N)c1-c1ccco1`, 0% (inactive); that for `Cc1ccc(NC(=O)CSc2nnc(CNC(=O)c3c(F)cccc3Cl)o2)cc1`, 3% (inactive).
The figure for `Cc1ccc(/C(O)=C2\C(=O)C(=O)N(CCCN(C)C)C2c2ccccn2)cc1` (configuration not stated) is 1% (inactive); for `COc1cc(OC)cc(C(=O)N2c3ccc(F)cc3CCC2C)c1` (configuration not stated) it is 0% (inactive); for `COCCn1c(Sc2nc(C)cs2)nc2c1c(=O)[nH]c(=O)n2C` it is 0% (inactive).
The result for `CC1(C)CC(=O)CC(=Nc2ccc(C(=O)O)cc2)C1` reads 8% (inactive); that for `CC(C(=O)OCn1nnc2ccccc2c1=O)N1C(=O)c2ccccc2C1=O` (configuration not stated), 0% (inactive).
Consider `CSC1=C(C#N)C(c2ccc(C)cc2)C2=C(CCCC2=O)N1` (configuration not stated), for which the inhibition was 0% (inactive).
The result for `OCCOCCN1CCN(C(c2ccccc2)c2ccc(Cl)cc2)CC1` (configuration not stated) reads 1% (inactive); that for `Cc1nc2ccc(S(=O)(=O)NCC(=O)O)cc2s1`, 4% (inactive).
As for `C=CCOC(=O)C1=C(C)OC(N)=C(C#N)C1c1ccc2c(c1)OCO2` (configuration not stated), the inhibition is 9% (inactive).
On to `COC(=O)c1sc(NC(=O)c2ccoc2C)nc1C`, for which the inhibition is 0% (inactive).

(Values after PubChem BioAssay.)
